Screening data as filed in PubChem.
Shown are actives, neighbours in structure and some others; about 2.8% of the full set was active somewhere.
PAX8 inh HTS: inhibitors of PAX8 transcriptional activity in RMG-I cells. hit rate 1.2% among 360,000. RMG-I TPO-luciferase reporter, SteadyGlo, 24 h. inhibition, % at 12.6 µM;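 active = mean replicate inhibition at least 60% with every replicate also reaching 60%; inconclusive = only one of the two criteria is met; inactive = mean below 60% and not all replicates reaching 60%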;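 note: luciferase light reporting Pax8 driven TPO promoter activity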
TROY signal inh: inhibitors of TROY-dependent NF-kB signaling | AID 1347056 | Q293 LMP1-TROYcd NF-kB luciferase reporter, 4 h | inhibition, % at 10 µM | hit rate 0.98% among 360,000;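 active = compounds whose plate-normalised and pattern-corrected inhibition of the luciferase reporter signal at the single screening dose is 50% or more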
EWS-Fli inh: blocks EWS/Fli oncoprotein-driven transcription; A673 NR0B1-luciferase reporter, viability-normalised; inhibition, % at 12.6 µM; hit rate 0.67% among 350,000; AID 651661;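 active = mean inhibition of at least 50% after viability correction, with every replicate also passing that limit; inconclusive = mean reaches 50% but only one of two replicates passes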;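 note: firefly luciferase signal divided by Alamar Blue viability fluorescence both relative to DMSO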
TWEAK Fn14 block: TWEAK-Fn14 signaling inhibition; TWEAK-stimulated Fn14 reporter cells, luciferase luminescence, 8 h; inhibition, % at 10 µM; hit rate 2% among 360,000; in the data active = inhibition above about 50%
LGR2 antag: Drosophila LGR2 receptor signaling inhibition | hit rate 0.35% among 380,000 | HEK293 LGR2, CRE-luciferase, bursicon-stimulated, 4 h | inhibition, % at 9.99 µM;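 active = drop in luminescence signal, shown as inhibition above about 50% in the replicate tests, limit read from the data, passing the limit was not always enough; inconclusive = probably only some replicates passing the limit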;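 note: agonist challenge used bursicon conditioned medium at about half maximal strength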
Numbers stand for hits; – = inactive; ? = inconclusive; · = no result shown.

SMILES	PAX8 inh HTS	TROY signal inh	EWS-Fli inh	TWEAK Fn14 block	LGR2 antag
Cc1cccc(Nc2nc(-c3ccncc3)cs2)c1	–	–	–	–	–
O=C(Cc1cccs1)Nc1cccc(-c2nnc(-c3ccco3)o2)c1	–	–	–	–	–
C#CCOCCOCCOCCNc1nc(N2CCN(C(=O)CCCCCCCCCCNC(=O)Cn3cc(CCCCCN)nn3)CC2)nc(N2CCN(C(=O)CCCCCCCCCCNC(=O)[C@@H]([C@H](C)O)n3cc(C)nn3)CC2)n1	·	–	·	–	·
COc1cccc(-c2cnc(C(O)c3ccccc3)[nH]2)c1 (configuration not stated)	–	57	–	63	·
CCOC(=O)N1CCN(C(=O)C2CC(=O)N(Cc3ccc(OC)cc3)C2)CC1 (configuration not stated)	·	·	·	72	·
CN(C)C(CNC(=O)CSc1nnc(-c2ccco2)o1)c1ccccc1 (configuration not stated)	·	–	·	98	·
O=C(Nc1ccccc1N1CCOCC1)c1ccc([N+](=O)[O-])o1	–	–	·	–	–
O=C(C[C@@H]1C[C@H]2c3cc(NC(=O)NC4CCCC4)ccc3O[C@H]2[C@H](CO)O1)NCc1ccc(Oc2ccccc2)cc1	66.1	·	60.4	·	–
O=C(NCc1ccccc1)C(=O)Nc1nc(C23CC4CC(CC(C4)C2)C3)cs1	–	–	–	–	–
CCOc1ccc(-n2c(-c3ccc(Br)cc3)c[n+]3c2CCCCC3)cc1	95	–	–	–	–
C[C@@H]1CN([C@H](C)CO)S(=O)(=O)c2ccc(C3=CCCC3)cc2O[C@H]1CN(C)C(=O)c1ccncc1	–	·	–	·	–
CCOC(=O)c1c(C)[nH]c(C(=O)OCCOc2ccccc2C)c1C	–	55	–	–	–
COc1cc(C(=O)O/N=C(\N)c2ccc([N+](=O)[O-])cc2)cc(OC)c1OC	–	–	–	–	–
CN1C(=O)c2cc(NC(=O)Cc3cccs3)ccc2OC[C@@H]2O[C@H](CC(=O)NCC3CC3)CC[C@H]21	–	·	–	·	–
Cc1nc(-c2cccc(NC(=O)c3ccc(-n4nccc4C)cc3)c2)cs1	–	59.9	–	73.5	–
CC[n+]1c(/C=C/c2c[nH]c3ccccc23)ccc2cc(C)ccc21	76	·	–	·	108
CCCNC(=O)[C@H]1[C@H](CO)[C@H]2Cn3c(cccc3=O)[C@@H]1N2Cc1ccccc1	·	·	–	·	–
N#C[C@@H]1[C@H](c2ccc(-c3cccc(F)c3)cc2)[C@H](CO)N1S(=O)(=O)c1cccc(F)c1	–	·	–	·	–
Cc1cc(C)cc(NC(=O)Nc2cccnc2)c1	–	–	–	–	–
COc1ccc(-c2ccc(NC(=O)c3ccco3)cc2)nn1	?	–	64	77	66
COc1cccc(S(=O)(=O)Nc2ccc3c(c2)[C@H]2C[C@H](CC(=O)O)O[C@@H](CO)[C@H]2O3)c1	–	·	–	·	–
CO[C@@H]1CN(C)C(=O)c2cc(NC(=O)c3cc(C)on3)ccc2OC[C@H](C)NC[C@@H]1C	–	·	–	·	–
COc1ccc2c3c(n(C)c2c1)[C@@H](CO)N(C(=O)Nc1ccc(F)cc1)CC31CCN(S(=O)(=O)c2cccc(C)c2)CC1	81	·	–	·	–
CC(=O)N(C)c1ccc(NS(=O)(=O)Cc2ccccc2)cc1	·	57	·	–	·
COc1ccc(-c2cccc(-c3cc(=O)oc4cc(OC)cc(OC)c34)c2)cc1	–	–	53	–	–
COc1ccc2c(c1)/C(=C/c1cc(OC)c(OC)c(OC)c1)C(=O)N2	–	–	63	57	–
O=C(Nc1ccccc1)c1nc[nH]c1C(=O)NCCCCCCNC(=O)c1[nH]cnc1C(=O)Nc1ccccc1	–	–	–	69	·
O=C(N/N=C/c1ccc2cccnc2c1)c1ccco1	–	–	–	52	–
Fc1cccc(Cl)c1/C=N/Nc1c(Cl)cncc1Cl	–	–	·	53	–
